Test systems include DU-145 prostate; K-562 leukemia; MALME-3M melanoma; MDA-MB-231 breast; RXF 393 renal; SF-268 CNS; SF-295 CNS; SF-539 CNS; UACC-257 melanoma; M14 melanoma.
Holding throughout (assay): NCI-60 one-dose screen, 48 h (100 = growth as untreated, 0 = no growth, -100 = all killed)
What all share (conditions): 10 µM unless noted

This is part of a sample that, as a whole, favours compounds with a hit. Of some 83,000 tested, about 20% had one in any assay.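 Compound tested at a single concentration for 48 hours in 96-well plates; a percent growth value below 10 was scored as active.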 Values without a mark were called inactive. Active and inactive are the calls of the source.

Our source for the growth values is PubChem BioAssay (NCI).

Take `COC(=O)[C@@]1(O)C[C@H]2O[C@]1(C)n1c3ccccc3c3c4c(c5c6ccccc6n2c5c31)C(=O)NC4`: the growth is -10.9% (active) in the experiment with DU-145 prostate; 0.0974% (active) in the experiment on K-562 leukemia; -81% (active) in the experiment on MALME-3M melanoma; -49.1% (active) with MDA-MB-231 breast; -93.9% (active) in the experiment with RXF 393 renal; -28.8% (active) in the experiment on SF-268 CNS. The growth with SF-295 CNS is -93.4% (active); with SF-539 CNS, -88% (active); in the experiment on UACC-257 melanoma it was -47.2% (active); in the experiment with M14 melanoma it was -67.5% (active).

`O=C(CCCCCCC(=O)Nc1ccc(N(CCCl)CCCl)cc1)NO`: the growth with DU-145 prostate was 29%; in the experiment with K-562 leukemia, 32.6%; in the experiment with MALME-3M melanoma, 19.2%; in the experiment with MDA-MB-231 breast it was 85.8%; in the experiment with RXF 393 renal, -4.05% (active); in the experiment with SF-268 CNS, 11.6%. Further, the growth in the experiment with SF-295 CNS was 32.7%; in the experiment with SF-539 CNS it was 31.1%; in the experiment on UACC-257 melanoma, 18.6%; in the experiment on M14 melanoma, 42.5%.

On to `CC1=C(CNO)C2=C(C)C3(CC3)[C@@](C)(O)C(=O)C2=C1`, for which the growth was 4.97% (active) in the experiment on DU-145 prostate; 88.4% with K-562 leukemia; -62.6% (active) with MALME-3M melanoma; 10.3% in the experiment with MDA-MB-231 breast; -70.3% (active) in the experiment on RXF 393 renal; 0.784% (active) with SF-268 CNS. Besides, the growth in the experiment on SF-295 CNS is -4.83% (active); in the experiment with SF-539 CNS, -35.3% (active); in the experiment on UACC-257 melanoma it was -24.3% (active); with M14 melanoma it was 26.8%.

For `CC(C)COC(C[N+](=O)[O-])C(Cl)(Cl)Cl` (stereo not given), the growth in the experiment on DU-145 prostate is 119%; with K-562 leukemia it was 99.9%; in the experiment on MALME-3M melanoma it was 123%; in the experiment with MDA-MB-231 breast it was 111%; in the experiment with RXF 393 renal it was 115%; with SF-268 CNS, 105%. Moreover, the growth was 113% in the experiment with SF-295 CNS, 106% in the experiment on SF-539 CNS, 96.1% in the experiment on UACC-257 melanoma and 105% in the experiment with M14 melanoma.

With `COc1ccc2c(c1)c(-c1nc(-c3c[nH]c4ncccc34)cs1)cn2CCN1CCOCC1`, the growth is 45.3% in the experiment with DU-145 prostate; 38.3% in the experiment with K-562 leukemia; 71% in the experiment on MALME-3M melanoma; 51% in the experiment on MDA-MB-231 breast; 53.7% with RXF 393 renal; 60.9% in the experiment with SF-268 CNS. For the same compound, the growth in the experiment on SF-295 CNS was 62%; in the experiment on SF-539 CNS it was 48.2%; in the experiment with UACC-257 melanoma, 92.1%; in the experiment with M14 melanoma it was 49.4%.

Regarding `C1CCC2(CC1)OOCNCOO2`, the growth was 111% with DU-145 prostate; -35.4% (active) in the experiment on K-562 leukemia; 110% in the experiment with MALME-3M melanoma; 120% in the experiment on MDA-MB-231 breast; 116% in the experiment with RXF 393 renal; 97.3% in the experiment with SF-268 CNS. In addition, the growth was 97.4% in the experiment with SF-295 CNS, 101% in the experiment on SF-539 CNS, 98.5% in the experiment on UACC-257 melanoma and 100% in the experiment on M14 melanoma.

Consider `CC12CCC3C(CCC4Cc5[nH]c6ccccc6c5CC43C)C1CCC2O` (stereo not given), for which the growth was -21.2% (active) in the experiment on DU-145 prostate; 5.1% (active) in the experiment with K-562 leukemia; 48.3% in the experiment on MALME-3M melanoma; 37.1% with MDA-MB-231 breast; -13.8% (active) in the experiment on RXF 393 renal; 47.5% in the experiment on SF-268 CNS. Also, the growth in the experiment with SF-295 CNS is -10.7% (active); in the experiment with SF-539 CNS it was 9.54% (active); with UACC-257 melanoma, 74.1%; in the experiment with M14 melanoma, 20.6%.

Regarding `CCCCCCCCCCCCCCCCCC1OC[C@@H](COC(=O)O[C@@H](C(=O)O[C@H]2C[C@@]3(O)[C@@H](OC(=O)c4ccccc4)[C@@H]4[C@]5(OC(C)=O)CO[C@@H]5C[C@H](O)[C@@]4(C)C(=O)[C@H](OC(C)=O)C(=C2C)C3(C)C)[C@@H](NC(=O)c2ccccc2)c2ccccc2)O1` (stereo not given in full), the growth is 45.1% in the experiment with DU-145 prostate; 46.6% in the experiment on K-562 leukemia; 50.5% in the experiment on MALME-3M melanoma; 60.5% in the experiment on MDA-MB-231 breast; 63.1% in the experiment on RXF 393 renal; 66% with SF-268 CNS. Besides, the growth was 61% in the experiment with SF-295 CNS, 51.9% with SF-539 CNS, 69.8% in the experiment with UACC-257 melanoma and 38.8% in the experiment with M14 melanoma.

`CC[C@H](C)[C@H](NC(=O)c1ccccn1)C(=O)N(C)[C@H](C[C@@H](OC(C)=O)c1nc(C(=O)N[C@@H](Cc2ccccc2)C[C@H](C)C(=O)OC)cs1)C(C)C`: the growth with DU-145 prostate was 6.32% (active); in the experiment with K-562 leukemia, 10.8%; with MALME-3M melanoma, 53.8%; in the experiment with MDA-MB-231 breast, 15.8%; in the experiment with RXF 393 renal it was -11.2% (active); with SF-268 CNS, 32.3%. Besides, the growth with SF-295 CNS is 7.86% (active); with SF-539 CNS, -24% (active); in the experiment with UACC-257 melanoma it was 69.8%; in the experiment on M14 melanoma, 4.96% (active).

As to `COc1ccc(/C=C\c2cc(OC)c(OC)c(OC)c2)cc1OCC(=O)Nc1nc2ccc(OC(F)(F)F)cc2s1`, the growth with DU-145 prostate is 6.56% (active); with K-562 leukemia, 22.9%; in the experiment on MALME-3M melanoma, 26.4%; in the experiment with MDA-MB-231 breast, 36.7%; in the experiment with RXF 393 renal it was 26.4%; in the experiment on SF-268 CNS it was 45.8%. In addition, the growth is 40.8% in the experiment with SF-295 CNS, 14% in the experiment with SF-539 CNS, 58.7% with UACC-257 melanoma and 11.5% with M14 melanoma.

Regarding `O=C(CCCCCNC1=CC(=O)c2ccccc2C1=O)NCCC[Te]c1ccccc1`, the growth in the experiment with DU-145 prostate was -11.6% (active); with K-562 leukemia, 32.7%; in the experiment on MALME-3M melanoma, -52.3% (active); in the experiment on MDA-MB-231 breast, -39.8% (active); in the experiment with RXF 393 renal, 13.8%; with SF-268 CNS, -26.7% (active). The growth with SF-295 CNS was -32.5% (active); in the experiment with SF-539 CNS it was -49.7% (active); with UACC-257 melanoma it was 2.91% (active); in the experiment on M14 melanoma, -37.6% (active).

`COc1ccc2c(c1)c(C1(O)CC(CSC#N)OC1=O)cn2C(=O)c1ccc(Cl)cc1` (stereo not given): the growth in the experiment with DU-145 prostate was 114%; in the experiment with K-562 leukemia, 98.5%; with MALME-3M melanoma, 81.9%; with MDA-MB-231 breast, 92.9%; in the experiment on RXF 393 renal it was 114%; with SF-268 CNS, 106%. Besides, the growth was 90.2% with SF-295 CNS, 96.3% in the experiment with SF-539 CNS, 95.5% with UACC-257 melanoma and 96.4% in the experiment with M14 melanoma.
